Experimental data from PubChem BioAssay.
Active and inactive are the calls of the source. Unless noted, how the calls were made is not given here.

Legend:
[1] = resazurin metabolic signal in HepG2 cells – cell-based, resazurin fluorescence, 24 h, PK04 Diversity Set, profiling panel (AID 1172); conditions: HepG2 viability, higher = more signal; further: test concentration not given here
[2] = budding yeast growth changes without added modifier – OD600, strain BY4716, 24 h, basal condition, primary screen (AID 1173); conditions: S. cerevisiae BY4716 growth, OD600, 24 h; higher = more signal, called active from +8 up or from −8 down
[3] = viability profiling in MM1S myeloma cells – cell-based, resazurin fluorescence, basal, 24 h, PK04 Diversity Set, profiling panel (AID 1174); conditions: higher = more signal, called active from +8 up or from −8 down;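 further: MM1S multiple myeloma cell line; test concentration not given here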
[4] = biological target: Dihydroorotate dehydrogenase (quinone), mitochondrial (Plasmodium falciparum (isolate 3D7)) (UniProt Q08210); test: inhibition of P. falciparum DHODH – biochemical, C-terminal His tag, absorbance 600 nm, primary screen (AID 1175); conditions: PfDHODH enzyme, DCIP absorbance 600 nm; higher = more signal, called active from +8 up or from −8 down;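 further: recombinant parasite enzyme with a five histidine tag at its C terminus; test concentration not given here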
[5] = inhibition of PAO1 biofilm formation – strain PAO1, LB-PBS medium, absorbance 600 nm, primary screen (AID 1176); further: test concentration not given here; conditions: P. aeruginosa PAO1 growth/biofilm, A600, 12 h; higher = more signal
[6] = growth modulation of vineyard yeast isolate – strain RM11-1a, OD600, basal, 24 h, primary screen (AID 1177);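 further: cultures grown under basal conditions with no added stressor; test concentration not given here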; conditions: S. cerevisiae RM11-1a growth, OD600, 24 h; higher = more signal, called active from +8 up or from −8 down
[7] = growth of efflux-deficient E. coli DRC39 – strain DRC39, OD650, 24 h, E. coli filamentation inducers, primary screen (AID 1178);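 further: growth measured as culture turbidity by optical density at 650 nm; test concentration not given here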; conditions: E. coli DRC39 acrAB, higher = more signal, called active from +8 up or from −8 down
[8] = growth of efflux-deficient E. coli DRC39 – strain DRC39, OD650, 48 h, E. coli filamentation inducers, primary screen (AID 1179);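 further: screen aims at cell division blockers that make cells filament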; conditions: E. coli DRC39 delta-acrAB growth, higher = more signal, called active from +8 up or from −8 down
[9] = viability profiling in RPMI8226 myeloma cells – cell-based, resazurin fluorescence, basal, 24 h, PK04 Diversity Set, profiling panel (AID 1180); conditions: higher = more signal;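 further: RPMI8826 multiple myeloma cell line at 5000 cells per well; test concentration not given here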
[10] = biological target: E3 ubiquitin-protein ligase XIAP (Homo sapiens) (UniProt P98170); test: small molecules binding XIAP protein – biophysical, small-molecule microarray, fluorescence 635 nm, primary screen (AID 1181); conditions: higher = more signal;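 further: score merges 667 nm emission and signal to noise over triplicate slides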
Sequence of E3 ubiquitin-protein ligase XIAP (Homo sapiens) (P98170 whole entry, looked up): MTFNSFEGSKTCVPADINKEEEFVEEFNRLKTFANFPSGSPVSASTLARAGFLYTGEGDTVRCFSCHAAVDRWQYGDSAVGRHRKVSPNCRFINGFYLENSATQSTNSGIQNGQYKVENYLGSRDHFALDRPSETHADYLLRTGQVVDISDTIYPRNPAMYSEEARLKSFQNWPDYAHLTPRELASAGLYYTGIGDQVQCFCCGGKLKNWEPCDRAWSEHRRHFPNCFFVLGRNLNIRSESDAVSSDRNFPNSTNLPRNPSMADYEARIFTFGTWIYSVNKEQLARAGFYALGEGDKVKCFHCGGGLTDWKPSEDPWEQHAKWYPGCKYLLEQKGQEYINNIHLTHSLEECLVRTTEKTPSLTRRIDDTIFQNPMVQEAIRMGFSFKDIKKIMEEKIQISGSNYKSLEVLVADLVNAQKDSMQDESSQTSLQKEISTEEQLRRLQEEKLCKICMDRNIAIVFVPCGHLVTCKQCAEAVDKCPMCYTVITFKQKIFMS

Sequence of Dihydroorotate dehydrogenase (quinone), mitochondrial (Plasmodium falciparum (isolate 3D7)) (Q08210 whole entry, looked up): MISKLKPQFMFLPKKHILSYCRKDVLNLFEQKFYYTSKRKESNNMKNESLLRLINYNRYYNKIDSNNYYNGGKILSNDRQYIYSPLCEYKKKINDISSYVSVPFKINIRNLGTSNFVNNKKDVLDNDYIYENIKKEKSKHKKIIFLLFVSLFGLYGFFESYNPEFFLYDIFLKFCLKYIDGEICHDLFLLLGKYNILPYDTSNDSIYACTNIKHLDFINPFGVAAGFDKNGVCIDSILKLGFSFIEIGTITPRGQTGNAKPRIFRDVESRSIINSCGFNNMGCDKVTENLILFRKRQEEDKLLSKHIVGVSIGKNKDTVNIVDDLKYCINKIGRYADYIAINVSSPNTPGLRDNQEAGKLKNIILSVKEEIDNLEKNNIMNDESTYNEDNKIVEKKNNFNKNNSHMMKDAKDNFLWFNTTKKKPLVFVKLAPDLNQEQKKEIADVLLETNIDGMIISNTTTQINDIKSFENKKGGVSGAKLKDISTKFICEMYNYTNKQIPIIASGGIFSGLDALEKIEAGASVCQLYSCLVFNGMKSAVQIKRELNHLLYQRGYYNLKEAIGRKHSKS

COC(=O)[C@@]1(Cc2ccc(F)cc2)[C@H]2c3cc(C(=O)N4CCCC4)n(Cc4ccc(OC(F)(F)F)cc4)c3C[C@H]2CN1C(=O)c1ccccc1
z-score [1]: 0.178 | z-score [2]: 0.944 (inactive) | z-score [3]: -0.799 (inactive) | composite z-score [4]: -0.132 (inactive) | z-score [5]: 0.827 (inactive) | z-score [6]: 0.157 (inactive) | z-score [7]: -0.961 (inactive) | z-score [8]: -0.678 (inactive) | z-score [9]: -0.453 | composite z-score [10]: 0.0306

O=C1O[C@@H](c2ccccc2)[C@@H](c2ccccc2)N2[C@@H](c3ccccc3OCCO)[C@]3(C(=O)Nc4ccc(C#CC5(O)CCCCCC5)cc43)[C@@H](C(=O)N3CCCCCCC3)[C@H]12
z-score [1]: -0.225 | z-score [2]: 0.866 (inactive) | z-score [3]: -0.169 (inactive) | composite z-score [4]: -1.03 (inactive) | z-score [5]: 1.33 (inactive) | z-score [6]: 0.312 (inactive) | z-score [7]: -0.36 (inactive) | z-score [8]: -1.17 (inactive) | z-score [9]: -0.186 | composite z-score [10]: 1.97

CCCCN1CC=CC23O[C@@H]4C=CCCOC(=O)C4[C@H]2C(=O)N(CCO)[C@@H]3C1=O (stereo not given in full)
z-score [1]: 0.551 | z-score [2]: -0.0816 (inactive) | z-score [3]: 0.309 (inactive) | composite z-score [4]: 0.0051 (inactive) | z-score [5]: 0.345 (inactive) | z-score [6]: 0.13 (inactive) | z-score [7]: -0.323 (inactive) | z-score [8]: -0.414 (inactive) | z-score [9]: -0.0692 | composite z-score [10]: -0.104

O=C1O[C@H](c2ccccc2)[C@H](c2ccccc2)N2[C@H]1[C@@H](C(=O)O)[C@]1(C(=O)Nc3ccccc31)[C@H]2c1ccc(OCCO)cc1
z-score [1]: 0.0019 | z-score [2]: -0.302 (inactive) | z-score [3]: -0.0917 (inactive) | composite z-score [4]: -0.652 (inactive) | z-score [5]: 0.0485 (inactive) | z-score [6]: -0.785 (inactive) | z-score [7]: -0.545 (inactive) | z-score [8]: -0.858 (inactive) | z-score [9]: 1.16 | composite z-score [10]: 0.18

Cc1ccc(S[C@]2(C(=O)NC(C)C)CC(=O)N(Cc3ccccc3)[C@@H]2c2ccc(CO)cc2I)cc1
z-score [1]: -0.885 | z-score [2]: -2.23 (inactive) | z-score [3]: -3.48 (inactive) | composite z-score [4]: -0.489 (inactive) | z-score [5]: 0.003 (inactive) | z-score [6]: -0.101 (inactive) | z-score [7]: -0.0759 (inactive) | z-score [8]: 0.494 (inactive) | z-score [9]: -2.8 | composite z-score [10]: 0.301

COc1ccc([Si](C)(C)[C@H]2[C@H](CCO)O[C@@]3(C(=O)N(Cc4ccccc4)c4ccc(NC(=O)[C@H](C)O)cc43)[C@@H]2C)cc1
z-score [1]: -4.02 | z-score [2]: 0.478 (inactive) | z-score [3]: -7.25 (inactive) | composite z-score [4]: 1.18 (inactive) | z-score [5]: 1.7 (inactive) | z-score [6]: 4.58 (inactive) | z-score [7]: 1.23 (inactive) | z-score [8]: 0.723 (inactive) | z-score [9]: -5.45 | composite z-score [10]: 0.0153

CN1C(=O)C2C=CC(C(O)c3cccs3)N(N(c3ccccc3)c3ccccc3)C2C1=O (stereo not given)
z-score [1]: -0.428 | z-score [2]: 0.754 (inactive) | z-score [3]: -1.13 (inactive) | composite z-score [4]: 0.656 (inactive) | z-score [5]: 0.419 (inactive) | z-score [6]: 0.567 (inactive) | z-score [7]: -0.483 (inactive) | z-score [8]: 0.0156 (inactive) | z-score [9]: -0.985 | composite z-score [10]: 0.462

COc1ccc([Si](C)(C)[C@H]2[C@H](CC(=O)N3CCC[C@H]3CO)O[C@@]3(C(=O)N(Cc4cccc(N5CCCCC5=O)c4)c4ccccc43)[C@@H]2C)cc1
z-score [1]: 0.276 | z-score [2]: -0.953 (inactive) | z-score [3]: -0.0453 (inactive) | composite z-score [4]: -3.28 (inactive) | z-score [5]: -0.234 (inactive) | z-score [6]: 0.64 (inactive) | z-score [7]: 0.957 (inactive) | z-score [8]: 0.965 (inactive) | z-score [9]: -0.185 | composite z-score [10]: -0.0126

COc1ccc([Si](C)(C)[C@H]2[C@H](CC(=O)N(CCO)Cc3ccccc3)O[C@@]3(C(=O)N(Cc4ccc(N5C(=O)c6cccc7cccc5c67)cc4)c4ccccc43)[C@@H]2C)cc1
z-score [1]: -1.14 | z-score [2]: 1.21 (inactive) | z-score [3]: -2.21 (inactive) | composite z-score [4]: -1.51 (inactive) | z-score [5]: 0.319 (inactive) | z-score [6]: 2.45 (inactive) | z-score [7]: -0.838 (inactive) | z-score [8]: -1.02 (inactive) | z-score [9]: -2.14 | composite z-score [10]: 0.177

COC(=O)[C@@]1(Cc2ccc(F)cc2)[C@@H]2C(=CC(=O)[C@H]2CC(=O)C(=O)N2CCCC2)CN1C(=O)c1ccccc1
z-score [1]: -1.96 | z-score [2]: 0.336 (inactive) | z-score [3]: -2.67 (inactive) | composite z-score [4]: -3.95 (inactive) | z-score [5]: 2.55 (inactive) | z-score [6]: 0.381 (inactive) | z-score [7]: 0.132 (inactive) | z-score [8]: -0.363 (inactive) | z-score [9]: -5.25 | composite z-score [10]: -0.0391

COC(=O)[C@@]1(Cc2ccc(F)cc2)[C@H]2c3cc(C(=O)N(C)C)n(Cc4ccc(C(F)(F)F)nc4)c3C[C@H]2CN1C(=O)c1ccccc1
z-score [1]: -0.575 | z-score [2]: 0.512 (inactive) | z-score [3]: -1.04 (inactive) | composite z-score [4]: 0.0058 (inactive) | z-score [5]: -0.359 (inactive) | z-score [6]: 0.337 (inactive) | z-score [7]: -0.532 (inactive) | z-score [8]: -0.171 (inactive) | z-score [9]: -0.912 | composite z-score [10]: 0.109

CC(C)(C)OC(=O)N1[C@@H](C=C(Br)Br)COC1(C)C
z-score [1]: 0.373 | z-score [2]: -4.13 (inactive) | z-score [3]: 0.0757 (inactive) | composite z-score [4]: -1.74 (inactive) | z-score [5]: -0.677 (inactive) | z-score [6]: -1.65 (inactive) | z-score [7]: 0.559 (inactive) | z-score [8]: 0.6 (inactive) | z-score [9]: -0.673 | composite z-score [10]: 0.0335

COCCCNC(=O)[C@]1(Cc2ccccc2N=[N+]=[N-])N=C(c2ccc(OCCCO)cc2)O[C@@H]1c1ccccc1
z-score [1]: 0.83 | z-score [2]: -0.591 (inactive) | z-score [3]: -1.25 (inactive) | composite z-score [4]: -0.28 (inactive) | z-score [5]: -0.444 (inactive) | z-score [6]: -0.029 (inactive) | z-score [7]: 2.99 (inactive) | z-score [8]: 0.26 (inactive) | z-score [9]: -0.953 | composite z-score [10]: 0.267

C=C(CCCC)C(=O)CC[C@@H](OC(C)=O)c1ccc(OCCO)cc1
z-score [1]: -0.603 | z-score [2]: -2 (inactive) | z-score [3]: -0.953 (inactive) | composite z-score [4]: -1.78 (inactive) | z-score [5]: 1.07 (inactive) | z-score [6]: 0.662 (inactive) | z-score [7]: 0.227 (inactive) | z-score [8]: 0.189 (inactive) | z-score [9]: -0.894 | composite z-score [10]: -0.074

CC(C)N1C(=O)[C@@]2(Cc3ccccc31)c1ccccc1C(=O)N(Cc1ccccc1C(F)(F)F)[C@H]2c1ccc(CO)cc1
z-score [1]: 0.0887 | z-score [2]: 0.407 (inactive) | z-score [3]: 0.0922 (inactive) | composite z-score [4]: -18 (active) | z-score [5]: 0.146 (inactive) | z-score [6]: -0.107 (inactive) | z-score [7]: -0.0949 (inactive) | z-score [8]: -0.818 (inactive) | z-score [9]: 0.566 | composite z-score [10]: 0.0377

C=C(COC)C(=O)CC[C@@H](OC(=O)c1ccccc1-c1ccccc1C(=O)O)c1ccccc1OCCO
z-score [1]: 0.078 | z-score [2]: -1.22 (inactive) | z-score [3]: -1.95 (inactive) | composite z-score [4]: -1.57 (inactive) | z-score [5]: 2.1 (inactive) | z-score [6]: -0.341 (inactive) | z-score [7]: 0.0796 (inactive) | z-score [8]: -0.129 (inactive) | z-score [9]: -1.81 | composite z-score [10]: 0.261

COc1ccc(C(O)C2C=CC3C(=O)N(c4ccccc4)C(=O)C3N2Nc2ccccc2F)c2ccccc12 (stereo not given)
z-score [1]: -1.83 | z-score [2]: -1.71 (inactive) | z-score [3]: -0.042 (inactive) | composite z-score [4]: -0.588 (inactive) | z-score [5]: 1.15 (inactive) | z-score [6]: -0.0824 (inactive) | z-score [7]: -0.203 (inactive) | z-score [8]: -0.617 (inactive) | z-score [9]: 0.0565 | composite z-score [10]: 0.253

C=CCC(OC(C)=O)[C@@H]1[C@@H](N(Cc2cccc3ccccc23)C(=O)c2ccc(C)cc2)c2cc(OCCCO)ccc2N1C(=O)Cc1ccc2ccccc2c1 (stereo not given in full)
z-score [1]: 0.0546 | z-score [2]: -1.34 (inactive) | z-score [3]: 0.802 (inactive) | composite z-score [4]: -2.08 (inactive) | z-score [5]: 0.0642 (inactive) | z-score [6]: -1.31 (inactive) | z-score [7]: 0.72 (inactive) | z-score [8]: 1.28 (inactive) | z-score [9]: 0.608 | composite z-score [10]: 0.0264
